# In PubChem BioAssay AID1259312 (Keith Lab, Institute of Cancer Science, University of …, 2017):
# The whole screen tested about 4,500 compounds, of which about 200 (4.4%) were called active. The sample holds actives, similar compounds and a random draw of the others, so the mix is not that of the screen. Unmarked numbers belong to inactive results.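 Rule for the calls: active = cell survival measured by absorbance rises more than 2.5-fold over infected cells without compound; inactive = the rest.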
# Experiment: survival after telomere uncapping, modulators, primary screen, cell-based (AID 1259312);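 note: virus expresses mutant telomerase RNA that uncaps telomeres and kills cells; compound added 2 days after infection so exposure lasts 3 days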
# Settings: HCT116 + Ad-hTR-mut, MTT, 5 d; at 10 µM, active compounds read high
row,SMILES,fold change
1,O=[N+]([O-])c1ccc(O)c(N=Cc2cc(Br)cc(Br)c2O)c1,active
2,Nc1nc(=S)n(-c2ccccc2)[nH]1,-2.51
3,COc1ccc(C(=CCl)c2ccc(OC)c(Br)c2)cc1Br,-2.67
4,Cc1cc(=O)[nH]c(SCc2ccon2)n1,inactive
5,O=C(c1ccc2[nH]c(=O)oc2c1)c1ccc2[nH]c(=O)oc2c1,1.41
6,Cc1cc(C)c2oc(-c3cc(N)ccc3Cl)nc2c1,1.24
7,COCCCNS(=O)(=O)c1cc(Cl)ccc1Cl,-1.38
8,O=S(=O)(Nc1ccc2c(c1)OCO2)c1ccc(Cl)cc1,-1.43
9,N#CC1=C(N)Oc2[nH]c(=O)[nH]c(=O)c2C1c1cccnc1 (configuration not stated),1.23
10,CC(=O)Nc1ccc2nc(SCC(=O)Nc3nccs3)sc2c1,-1.04
11,COc1ccc(C2C=COc3n[nH]c(-c4ccccc4)c32)cc1OC (configuration not stated),2.04
12,Nc1cc2[nH]c(=O)[nH]c2cc1N,-1.33
13,Clc1ccc(N=Cc2ccccc2Cl)nc1,1.71
14,O=c1[nH]cnc2nn(-c3ccccc3)nc12,inactive
15,N#CC1=C(N)C(C#N)=c2s/c(=C/c3ccc(F)cc3)c(=O)n2C1c1ccc(F)cc1 (configuration not stated),2.25
16,O=C1c2ccccc2NC2(C(=O)Nc3ccccc32)N1CCOc1ccccc1 (configuration not stated),1.15
17,C1=CN(c2ccccc2)C(C=NCc2ccccc2)=CS1,3.25 (active)
18,CC(Sc1ccccn1)c1nc(N)nc(N2CCCc3ccccc32)n1 (configuration not stated),-4.94
19,O=S(=O)(NCCn1cccc1)c1ccc2ccccc2c1,1.09
20,NC(=O)CCCc1c[nH]c2ccccc12,1.03
21,O=[N+]([O-])c1ccc(Nc2ccc(O)cc2)c([N+](=O)[O-])c1,-1.07
22,CCOC(=O)c1sc(N2N=C(C)/C(=C\c3ccc(C)o3)C2=O)nc1C,-1.12
23,O=C(NCCOC1=NS(=O)(=O)c2ccccc21)C(=O)Nc1ccccc1,1.05

row,SMILES,fold change
1,Cc1[nH]nc2c1C(c1ccncc1)C(C#N)=C(N)O2 (configuration not stated),2.49
2,O=S(=O)(NCc1ccc2c(c1)OCO2)c1ccc2oc3ccccc3c2c1,1.03
3,O=C(O)C1=C/C(=C(/c2ccccc2)c2cc(C(=O)O)c(O)c3ccccc23)c2ccccc2C1=O,1.42
4,Nc1nc(SCC(=O)Nc2ccc(Br)cc2)sc1C(=O)Nc1nccs1,-1.48
5,c1csc(-c2nc3sc(-c4cccs4)nc3s2)c1,-2.65
6,COc1ccc(Br)cc1C1C(C#N)=C(N)SC(N)=C1C#N,-1.84
7,Fc1ccccc1CSC1=NCCN1,3.44 (active)
8,S=C(Nc1ccccc1)N1CCOCC1,3.11 (active)
9,O=C(Cc1cccs1)NC1CCCC1,-3.03
10,COC(=O)/C(C#N)=C\c1cccn1C,4.23 (active)
11,Oc1ccc2ccccc2c1C=Nc1ccc(Cl)cn1,active
12,O=[N+]([O-])c1ccc(S(=O)(=O)N2CCOCC2)cc1,2.47
13,N#Cc1cnn2cc(-c3[nH]ncc3[N+](=O)[O-])cnc12,3.75 (active)
14,CCCOc1ccc(N/C(N)=N/c2nc(C)cc(C)n2)cc1,-3.48
15,CCOC(=O)c1ccc(C2C(C#N)=C(N)Oc3cc(C)oc(=O)c32)o1 (configuration not stated),-1.07
16,CC[C@H](/C=C/[C@@H](C)[C@H]1CC[C@H]2[C@@H]3CC=C4C[C@@H](O)CC[C@]4(C)[C@H]3CC[C@]12C)C(C)C,-1.34
17,O=C(O)CN1C(=O)C(=O)c2cc(Br)ccc21,-1.45
18,CCOC(=O)CC[C@@H](C)[C@H]1CC[C@H]2[C@@H]3[C@H](O)C[C@@H]4C[C@H](O)CC[C@]4(C)[C@H]3C[C@H](O)[C@]12C,-1.19
19,CC(C)(C)c1[nH]nc2c1C1(C(=O)Nc3ccccc31)C(C#N)=C(N)O2 (configuration not stated),4.19 (active)
20,O=c1[nH]c(=O)n([C@@H]2O[C@H](CO)[C@@H](O)[C@H]2O)cc1Br,-3.23
21,Oc1ccc2ccccc2c1/C=N/c1nccs1,active
22,O=C(O)CCCCCn1c(O)c(C2=c3cc(Br)ccc3=NC2=O)sc1=S,inactive
23,Oc1ccc2ccccc2c1Sc1c(O)ccc2ccccc12,-2.97

row,SMILES,fold change
1,Oc1ccc2ccccc2c1N=Nc1ccccc1,inactive
2,N#CC1=C(N)OC2=C(C(=O)CCC2)C12C(=O)Nc1ccccc12 (configuration not stated),2.26
3,O=C1Nc2ccccc2C1=Nc1ccc(SC(F)F)cc1,active
4,CNC(=S)Nc1ccccc1,-1.89
5,O=C1c2ccccc2NC2(C(=O)Nc3ccccc32)N1c1ccc2c(c1)oc1ccccc12 (configuration not stated),1.13
6,S=c1[nH]nc(-c2cccs2)n1-c1ccccc1,-1.22
7,C=CCN(CC=C)C(=O)C1c2ccccc2Oc2ccccc21,-1.36
8,O=S(=O)(c1ccc2ccccc2c1)N1CCc2ccccc21,1
9,O=[N+]([O-])c1ccc(Sc2nnnn2-c2ccccc2)c2cccnc12,-73.2
10,ClCCOc1nc(OCCCl)nc(OCCCl)n1,2.12
11,CCN(C(=O)c1sc(NC(=O)CCl)c(C#N)c1C)C1CCCCC1,-1.18
12,c1ccc(CCn2c(CSc3nc4ccccc4o3)nc3ccccc32)cc1,-1.06
13,O=[N+]([O-])c1ccc(N2CCN(S(=O)(=O)c3ccc4ccccc4c3)CC2)cc1,-1.1
14,Oc1ccc(Br)cc1C=Nc1ccc(I)cc1,active
15,O=S(=O)(c1ccccc1)N1CCN(Cc2ccc3c(c2)OCO3)CC1,-4.81
16,O=C(O)CCc1cn(CCC(=O)O)cn1,3 (active)
17,S=C(Nc1ccccc1)N1CCCCC1,-1.66
18,c1ccc(-c2nonc2N=Nc2nonc2-c2ccccc2)cc1,-1.26
19,O=C(N=Nc1c(O)[nH]c2ccccc12)c1cc(-c2ccco2)[nH]n1,inactive
20,O=[N+]([O-])c1ccc(S(=O)(=O)n2cnc3ccccc32)cc1,3.41 (active)
21,Oc1ccc(Br)cc1C=Nc1cc(Cl)ccc1Cl,inactive
22,CC(=O)Nc1sc2c(c1C(=O)O)CCCC2,2.88 (active)
23,O=[N+]([O-])c1ccc(Cl)cc1N1CCN(CCO)CC1,2.17

row,SMILES,fold change
1,CC1=C/C(=C(\c2cc(C)c(O)cc2C)c2ccccc2S(=O)(=O)O)C(C)=CC1=O,inactive
2,O=S1(=O)N=C(N2CCCc3ccccc32)c2ccccc21,1.46
3,COc1ccc(OC)c(N=Cc2cc(Cl)cc(Cl)c2O)c1,inactive
4,OC[C@@H]1OC(O)[C@@H](O)[C@H](O)[C@H]1O[C@H]1O[C@H](CO)[C@@H](O)[C@H](O)[C@H]1O (some centres not stated),3.84 (active)
5,Cc1cc(NC(=O)c2n[nH]c(=O)c3ccccc23)no1,-1.69
6,CCOC(=O)C1=C(C)NC2=C(C(=O)CC(C)(C)C2)C1c1ccc(C)s1 (configuration not stated),-1.32
7,N#CC1=C(N)C(C#N)=c2s/c(=C/c3c(F)cccc3Cl)c(=O)n2C1c1c(F)cccc1Cl (configuration not stated),2.98 (active)
8,C/C(Cn1nnc2ccccc21)=N\NC(=O)c1c[nH]c2ccccc12,-2.58
9,NCCCNc1ccc([N+](=O)[O-])cc1Cl,1.09
10,O=[N+]([O-])c1ccc(N=Cc2cc(Br)cc(Br)c2O)c(O)c1,inactive
11,O=C1NC(=S)S/C1=C/c1ccc(O)cc1,3.65 (active)
12,COc1ccc2c(c1)-c1c(ssc1=S)C(C)(C)N2C(=O)CSc1ncn[nH]1,-3.53
13,CCCNS(=O)(=O)c1cc(Cl)ccc1Cl,-2.13
14,O=C(C[n+]1ccccc1)c1ccc(Br)cc1,-1.26
15,CCC(C)C(NC(C)=O)C(=O)O (configuration not stated),1.28
16,CC(=O)C(C(C)=O)=C1OC(=O)c2ccccc21,1.3
17,Cc1csc(NC(=O)c2ccnn2C)n1,1.09
18,CCOC(=O)C1=C(C)OC(N)=C(C#N)C1c1cccs1 (configuration not stated),2.09
19,NC(=O)CSc1cccc2cccnc12,-2.76
20,Oc1c(Br)cc(Br)cc1C=Nc1ccc(Cl)cc1Cl,active
21,N#CC1=C(N)n2c(s/c(=C\c3ccc(O)cc3)c2=O)=C(C#N)C1c1ccc(O)cc1 (configuration not stated),-3
22,Cc1cccc(NS(=O)(=O)c2cc(Cl)ccc2Cl)n1,1.41
23,COc1ccnc2cc(Cl)ccc12,1.06

row,SMILES,fold change
1,O=[N+]([O-])c1ccc(NCCCn2cnc3ccccc32)nc1,1.16
2,N#CC1(C#N)C(c2ccc(Cl)cc2Cl)C(C(=O)c2ccccc2)N2c3ccccc3C=CC21 (configuration not stated),1.29
3,CCCCn1c(COc2ccc(Cl)cc2)n[nH]c1=S,-1.76
4,O=C(CSc1nc2ccccc2nc1SCC(=O)N1CCCCC1)N1CCCCC1,-1.94
5,CC(=O)c1c(O)c(C)c(O)c2c1OC1=CC(=O)C(C(C)=O)C(=O)[C@@]12C (some centres not stated),-1.06
6,CN(C)CCNc1ccc(Cl)cc1[N+](=O)[O-],1.53
7,COc1ccc(OC)c(NS(=O)(=O)c2ccc(Cl)cc2)c1,1.33
8,O=C(O)CCn1cnnn1,-1.36
9,CC(C)CCCC(C)C1CCC2C3CC=C4CC(O)CCC4(C)C3CCC12C (configuration not stated),1.54
10,Cc1ccnc(SC2CC(=O)N(c3ccc4ccccc4c3)C2=O)n1 (configuration not stated),-1.04
11,CC(Sc1ccccc1)C(=O)N[C@@H]1C[C@H]2CC[C@@H]1C2 (some centres not stated),-1.09
12,CC1CCCN(S(=O)(=O)c2cc(Cl)ccc2Cl)C1 (configuration not stated),3.18 (active)
13,N#CCC(c1ccccc1)C(C#N)c1ccc(Br)cc1 (configuration not stated),-1.3
14,O=C(Nc1ccc(Br)cc1Br)C(Cl)Cl,-6.77
15,Oc1[nH]c(=S)sc1/C=C/C=C/C=Nc1ccccc1,inactive
16,CC(=O)N/C(=N/c1nc(C)cc(C)n1)Nc1ccc(F)cc1F,inactive
17,CN(c1ccccc1)c1nc(N)nc(CSc2nnc(-c3ccc(F)cc3)n2C)n1,1.9
18,O=C(O)C1CC(=O)N(CC2CCCO2)C1 (configuration not stated),-1.58
19,O=C(O)CCC(=O)Nc1nccs1,-1.01
20,Oc1ccc2ccccc2c1/C=N/c1ccccn1,active
